# Assay outcomes (PubChem BioAssay)
# In the library only some 21% were active in any assay of this set; here they are far more common.
# Shiga inhibitor: blocks Shiga toxin action in Vero cells. Vero cells, Shiga toxin protein synthesis inhibition reporter. inhibition, % at 38.7 µM. hit rate 9.2% among 290,000. AID 2315; in the data active = inhibition mostly above about 28%, no sharp cut-off; inactive = mostly below about 43%
# Pf growth 48h: inhibits P. falciparum growth in the first generation, 48 h; P. falciparum luciferase growth in erythrocytes, 48 h; Potency, µM (series often up to 28.7 µM), most hits filed as inhibitors; hit rate 5.9% among 310,000; AID 504832; active = well fitted inhibition curve with a large enough effect; inconclusive = small, poorly fitted or top-dose-only effect, or another doubt; inactive = no such curve, though single readings can be large or run the other way
#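 Luminescence readout; reporter = integrated firefly luciferase in P. falciparum. RBC culture at 2% hematocrit, 0.1% parasitemia final, 37 C/5% CO2; decreased signal taken as growth inhibition.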
# Pf growth 96h: P. falciparum growth inhibition at 96 hours; P. falciparum luciferase reporter growth, 96 h; Potency, µM (series often up to 28.7 µM), actives largely listed as inhibitors; hit rate 6.9% among 320,000; active = well fitted inhibition curve with a large enough effect; inconclusive = small, poorly fitted or top-dose-only effect, or another doubt; inactive = no such curve, though single readings can be large or run the other way
#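 Parasite growth measured via integrated firefly luciferase reporter in P. falciparum. Infected erythrocytes at 2% hematocrit, 0.05% parasitemia final were treated 96 hours at 37 C under 5% CO2, and luminescence was read.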
# NS1 inh: inhibitors of influenza NS1 protein function; Potency, µM (doses to about 46.1 µM); hit rate 0.4% among 270,000; AID 2326; also: actives are rising curves; nearly all actives have a fitted effect of over 50% in size
#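 In this qHTS, NS1 from influenza A is expressed in budding yeast, where it slows growth. Cells are switched from glucose to 2% galactose medium (pH 6.0, -URA), treated with compound, and growth recovery is read at OD600.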
# SARS PLpro yeast: blocks SARS-CoV papain-like protease in a yeast assay. Potency, µM (doses to about 32.9 µM), usual class: activators. S. cerevisiae expressing SARS-CoV PLpro, growth rescue. hit rate 0.19% among 330,000. AID 485353; also: nearly all actives have a fitted effect of over 55% in size
# CHX counter: counter-screen hit for Shiga toxin inhibitors, cycloheximide. cell reporter, cycloheximide protein synthesis inhibition counterscreen. max response, %. hit rate 12% among 300,000; in the data active = max response mostly above about 13%, no sharp cut-off; inactive = mostly below about 14%; also: read at 38.3 µM for the half of the compounds with a filed dose
# A number is an active result; i = inactive; ? = inconclusive; nt = no result given; [ ] = dose if it differs, or a comment. Unless noted, calls follow the shape of the full dose curve.
SMILES,Shiga inhibitor,Pf growth 48h,Pf growth 96h,NS1 inh,SARS PLpro yeast,CHX counter
COc1cc2[nH]c(=O)c(C(=O)NCc3ccc(F)cc3)c(O)c2cc1OC,i,i,3.29µM,i,i,i
COc1ccc(CNc2nc3ccccc3n2CCN2CCCCC2)cc1,i,i[5.75 µM],?,i,i,i
NC(=S)N/N=C/c1ccccc1OC(=O)c1cc2ccccc2oc1=O,i,0.329µM,0.586µM,i,i,i
Cc1nonc1NC(=O)CSc1nc2ccccc2o1,i,13µM,i,i,i,i
CN(C)/C=C(\C#N)C(=O)Nc1ccc(O)cc1F,i,i,i,i,i,i
N#C/C(=C\Nc1ccc2c(c1)OCCO2)C(=O)NCc1ccco1,32,i,i,i,i,i
O=C(CC(=O)Nc1cc(Cl)ccc1Cl)Nc1cc(Cl)ccc1Cl,i,nt,?,i,i,i
CC(CN1c2ccccc2Sc2ccccc21)N(C)C (configuration not stated),i,?,?,i,i,i
CCOC(=O)c1cc2c(nc1N)CC(C)(CC)OC2 (configuration not stated),116.5,i,nt,i,i,48.6
O=C(COc1ccc2oc(-c3ccco3)cc(=O)c2c1)N1CCCCC1,i,?,?,i,i,i
Cc1ccc(-n2c(SCn3nnc4ccccc4c3=O)nnc2-c2cccnc2)c(C)c1,i,10.4µM,?,i,i,i
C/C=C/c1cc(CN2CCN(c3ccc(OC)cc3)CC2)c(O)c(OC)c1,i,1.47µM,?,nt,i,i
COc1ccc(CN2C(=S)NC(C)(C)CC2(C)O)cc1 (configuration not stated),i,i,i,i,i,i
CCOC(=O)c1ccc(NC(=O)CCSCCc2ccccn2)cc1,i,?,?,nt,i,i
CN(C)/C=N/C(=S)Nc1ccc(Cl)cc1Cl,74.3,i,i,i,i,57.3
CCCCCCCCCC(=O)NNC(=O)c1c(O)c2ccccc2n(CC)c1=O,i,i,i,i,i,i
O=C(Nc1ccc(F)cc1)C(=O)c1c(O)[nH]c2ccc([N+](=O)[O-])cc12,i,i,i,i,i,19.3
COCCCn1c(N)c(C(=O)NCc2ccco2)c2nc3ccccc3nc21,i,9.28µM,?,i,i,i
N#C/C(=C\c1cn(Cc2ccc(F)cc2)c2ccccc12)C(=O)NCc1ccco1,i,i,?,i,i,i
CCCC1CCC(c2ccc(OCC)cc2)=CC1=O (configuration not stated),33.9,i,i,i,i,43.4
O=C(N/N=C/c1ccc2cccc(OCc3ccccc3)c2n1)c1ccc(Cl)cc1,61.3,i,i,i,i,31.3
COc1ccccc1N1CCN(C(=O)CSc2nc3ccccc3nc2N2CCC(C)CC2)CC1,i,?,i,i,i,i
COc1ccc(C(C[N+](=O)[O-])c2c(C)[nH]n(-c3ccccc3)c2=O)cc1 (configuration not stated),i,i,i,i,i,i
CC(C(=O)c1c[nH]c2ccccc12)N1CCOCC1 (configuration not stated),i,i,i,i,i,i
O=C(Cn1cccc1C(=O)c1ccccc1)NCc1ccc2c(c1)OCO2,52,?,i,i,i,29
SMILES,Shiga inhibitor,Pf growth 48h,Pf growth 96h,NS1 inh,SARS PLpro yeast,CHX counter
O=C(c1cc(-c2ccco2)on1)N1CCOCC1,47,i,i,i,i,27
COC(=O)C1=C(C)N(C)C(C)=C(C(=O)OC)C1c1ccccn1,i,?,?,i,i,i
O=C(/C=C/c1ccccc1)CC(=O)c1ccccc1O,27,i,?,i,i,25
O=C(N/N=C/c1ccc(Sc2nc3ccccc3[nH]2)o1)c1ccncc1,i,i,i,i,i,i
Cc1ccc2c(CC(=O)Nc3ccc(F)c(S(=O)(=O)N4CCOCC4)c3)coc2c1,nt,?,?,nt,i,nt
CCOc1ccc(S(=O)(=O)Nc2ccc(F)cc2)c(C)c1C,i,nt,i,i,i,i
CC1(C)C(=O)N(CCN2CCC(C(=O)c3ccc(F)cc3)CC2)c2ccccc21,nt,14.7µM,?,i,nt,nt
Cn1c(/C(C#N)=C/Nc2ccccn2)nc2ccccc21,i,nt,nt,i,i,i
CC(C)N1CCC(N2CCN(Cc3cc4c(cc3Cl)OCO4)CC2CCO)CC1 (configuration not stated),i,i,?,i,i,i
COc1ccc(NC(=O)CC2(CC(=O)O)CCCC2)cn1,i,i,i,nt,i,i
CCCCCCCCn1c(=O)c(C(=O)OC)c(N)c2ccccc21,i,14.7µM,?,i,i,i
N#C/C(=C\c1cn(Cc2ccccc2)c2ccccc12)C(=O)NCc1ccco1,i,?,?,i,i,29
